# Measured values reported in the supplement of paper PMC4466140.
# B1: unnamed (peptide)
# chain: QRIRKIPGIPLMSVG
# Target: AgAbp1
# Assay: SPOT peptide array binding signal intensity (averaged, normalized) (arbitrary units (background-subtracted, floor 0; scale differs between SH3 domains)); higher = stronger binding of the SH3 domain to the peptide
# Protocol: (§1)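 GST-tagged SH3 domains from S. cerevisiae (Sc), A. gossypii (Ag), C. albicans (Ca) and S. pombe (Sp) were incubated at 10 ug/ml overnight at 4 C on cellulose SPOT membranes carrying 292 synthetic 15-mer peptides mined from the S. cerevisiae proteome (cysteines replaced by serines). Binding was detected with anti-GST antibody, HRP secondary and chemiluminescence, quantified with Genespotter, and reported as normalized spot intensities averaged over biological replicates.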
row,Binder,SPOT peptide array binding signal intensity
1,B1,26

# Target: AgBbc1
# Assay: as above
# Protocol: as §1
row,Binder,SPOT peptide array binding signal intensity
1,B1,184

# Target: AgBem1-D1
# Assay: as above
# Protocol: as §1
row,Binder,SPOT peptide array binding signal intensity
1,B1,63.5

# Target: AgBzz1-D1
# Assay: as above
# Protocol: as §1
row,Binder,SPOT peptide array binding signal intensity
1,B1,19.5

# Target: AgBzz1-D2
# Assay: as above
# Protocol: as §1
row,Binder,SPOT peptide array binding signal intensity
1,B1,34

# Target: AgCyk3
# Assay: as above
# Protocol: as §1
row,Binder,SPOT peptide array binding signal intensity
1,B1,1

# Target: AgFus1
# Assay: as above
# Protocol: as §1
row,Binder,SPOT peptide array binding signal intensity
1,B1,296

# Target: AgHof1
# Assay: as above
# Protocol: as §1
row,Binder,SPOT peptide array binding signal intensity
1,B1,29.2

# Target: AgHse1
# Assay: as above
# Protocol: as §1
row,Binder,SPOT peptide array binding signal intensity
1,B1,194

# Target: AgLsb1
# Assay: as above
# Protocol: as §1
row,Binder,SPOT peptide array binding signal intensity
1,B1,13.8

# Target: AgLsb4
# Assay: as above
# Protocol: as §1
row,Binder,SPOT peptide array binding signal intensity
1,B1,258

# Target: AgMyo5
# Assay: as above
# Protocol: as §1
row,Binder,SPOT peptide array binding signal intensity
1,B1,≤ 0

# Target: AgNbp2
# Assay: as above
# Protocol: as §1
row,Binder,SPOT peptide array binding signal intensity
1,B1,486

# Target: AgRvs167
# Assay: as above
# Protocol: as §1
row,Binder,SPOT peptide array binding signal intensity
1,B1,54.8

# Target: AgSho1
# Assay: as above
# Protocol: as §1
row,Binder,SPOT peptide array binding signal intensity
1,B1,104

# Target: AgSla1-D1-D2
# Assay: as above
# Protocol: as §1
row,Binder,SPOT peptide array binding signal intensity
1,B1,40.5

# Target: AgSla1-D3
# Assay: as above
# Protocol: as §1
row,Binder,SPOT peptide array binding signal intensity
1,B1,11.5

# Target: CaAbp1-D1
# Assay: as above
# Protocol: as §1
row,Binder,SPOT peptide array binding signal intensity
1,B1,253

# Target: CaAbp1-D2
# Assay: as above
# Protocol: as §1
row,Binder,SPOT peptide array binding signal intensity
1,B1,358

# Target: CaBbc1
# Assay: as above
# Protocol: as §1
row,Binder,SPOT peptide array binding signal intensity
1,B1,226

# Target: CaBem1-D1
# Assay: as above
# Protocol: as §1
row,Binder,SPOT peptide array binding signal intensity
1,B1,34.5

# Target: CaBzz1-D1
# Assay: as above
# Protocol: as §1
row,Binder,SPOT peptide array binding signal intensity
1,B1,162

# Target: CaBzz1-D2
# Assay: as above
# Protocol: as §1
row,Binder,SPOT peptide array binding signal intensity
1,B1,106

# Target: CaCyk3
# Assay: as above
# Protocol: as §1
row,Binder,SPOT peptide array binding signal intensity
1,B1,49.5

# Target: CaFus1
# Assay: as above
# Protocol: as §1
row,Binder,SPOT peptide array binding signal intensity
1,B1,707

# Target: CaHof1
# Assay: as above
# Protocol: as §1
row,Binder,SPOT peptide array binding signal intensity
1,B1,0.25

# Target: CaHse1
# Assay: as above
# Protocol: as §1
row,Binder,SPOT peptide array binding signal intensity
1,B1,94.2

# Target: CaLsb1
# Assay: as above
# Protocol: as §1
row,Binder,SPOT peptide array binding signal intensity
1,B1,1.25

# Target: CaLsb4
# Assay: as above
# Protocol: as §1
row,Binder,SPOT peptide array binding signal intensity
1,B1,2460

# Target: CaMyo5
# Assay: as above
# Protocol: as §1
row,Binder,SPOT peptide array binding signal intensity
1,B1,1.5
